The values that follow come from PubChem BioAssay (NCI).

Some test systems named below: HCT-15 colon; HT29 colon; SNB-75 CNS; SNB-19 CNS; U251 CNS; PC-3 prostate; SK-MEL-5 melanoma; UACC-62 melanoma; LOX IMVI melanoma; SK-MEL-28 melanoma; SK-MEL-2 melanoma; EKVX NSCLC; SN12C renal; UO-31 renal; TK-10 renal; ACHN renal; CAKI-1 renal; CCRF-CEM leukemia; MOLT-4 leukemia.
Holding throughout (assay): NCI-60 one-dose screen, 48 h (100 = growth as untreated, 0 = no growth, -100 = all killed)
What all share (settings): 10 µM unless noted

About 83,000 compounds went through this panel and 20% of them were active in at least one assay; those are over-represented in the sample as a whole.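 Assay: single dose, 48 h. Readout: percent growth (0 = no net growth; negative = cell death). Active: <10.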 A number with no mark means an inactive call. Calls of active or inactive are those of the source.

Turning to `CCCCCCNC(=O)Oc1ccc(/C(=C(/CC)Cc2ccccc2)c2ccc(OCCN(CC)CC)cc2)cc1`, the growth in the assay with HCT-15 colon is 5.48% (active); in the assay with HT29 colon, -24.3% (active); with SNB-75 CNS, 78.8%; in the assay with SNB-19 CNS, 69.2%; with U251 CNS it was 43.2%; with PC-3 prostate, 51.6%. Also, the growth in the assay on SK-MEL-5 melanoma was 51.2%; with UACC-62 melanoma it was 87.6%; with LOX IMVI melanoma, 80.1%; in the assay on SK-MEL-28 melanoma, 80.8%; in the assay on SK-MEL-2 melanoma, 99.8%; in the assay with EKVX NSCLC, 81%. Also, the growth was 73.5% in the assay with SN12C renal; 58% with UO-31 renal; 93.1% in the assay with TK-10 renal; 89.4% in the assay on ACHN renal; 91% in the assay on CAKI-1 renal; 45.4% with CCRF-CEM leukemia. Moreover, in the assay with MOLT-4 leukemia, the growth was 35.2%.
As for `CCOC(=O)Oc1c(OC)cc(C(=O)O[C@@H]2C[C@@H]3CN4CCc5c([nH]c6cc(OC)ccc56)[C@H]4C[C@@H]3[C@H](C(=O)OC)[C@H]2OC)cc1OC`, the growth in the assay with HCT-15 colon was 44.1%; with HT29 colon it was 36.7%; in the assay with SNB-75 CNS, 91.1%; in the assay on SNB-19 CNS it was 75.5%; with U251 CNS, 49.4%; with PC-3 prostate, 35%. The growth was 86.1% in the assay on SK-MEL-5 melanoma; 87.8% in the assay on UACC-62 melanoma; 14.4% with LOX IMVI melanoma; 83.2% in the assay on SK-MEL-28 melanoma; 105% in the assay on SK-MEL-2 melanoma; 64.6% in the assay with EKVX NSCLC. Besides, the growth in the assay on SN12C renal is 60%; in the assay on UO-31 renal, 80.2%; in the assay on TK-10 renal, 99.7%; with ACHN renal, 66.5%; in the assay with CAKI-1 renal, 65.5%; with CCRF-CEM leukemia it was -10.8% (active). Also, the growth with MOLT-4 leukemia is 7.97% (active).
Take `CC1(C)CC[C@]2(C(=O)NCC#CCN3CCOCC3)CC[C@]3(C)C(=CC[C@@H]4[C@@]5(C)Cc6c([nH]c7ccccc67)C(C)(C)[C@@H]5CC[C@]43C)[C@@H]2C1`: the growth in the assay on HCT-15 colon is 93.5%; in the assay on HT29 colon, 83.5%; in the assay with SNB-75 CNS, 98.2%; in the assay on SNB-19 CNS it was 93.1%; with U251 CNS it was 87.9%; in the assay on PC-3 prostate, 58.6%. The growth in the assay with SK-MEL-5 melanoma was 88.8%; in the assay on UACC-62 melanoma, 49.3%; in the assay with LOX IMVI melanoma, 94.6%; with SK-MEL-28 melanoma, 67.7%; in the assay on SK-MEL-2 melanoma, 94.6%; in the assay with EKVX NSCLC it was 96.8%. The growth is 94.4% in the assay on SN12C renal; 81.6% in the assay with UO-31 renal; 95.7% in the assay with TK-10 renal; 73.1% with ACHN renal; 81.9% in the assay on CAKI-1 renal; 83.1% with CCRF-CEM leukemia. In the assay on MOLT-4 leukemia, the growth is 72.3%.
Consider `COc1cc2oc(-c3cccc(C(=O)Nc4ccc(Cl)cc4)c3)cc(=O)c2c(OC)c1OC`, for which the growth with HCT-15 colon was 17%; in the assay on HT29 colon, 4.57% (active); in the assay on SNB-75 CNS, 70.6%; in the assay on SNB-19 CNS, 52.7%; in the assay on U251 CNS, 37.4%; with PC-3 prostate, 27.1%. Moreover, the growth was -60.1% (active) in the assay with SK-MEL-5 melanoma; -9.87% (active) in the assay with UACC-62 melanoma; 2.16% (active) in the assay with LOX IMVI melanoma; -9.19% (active) with SK-MEL-28 melanoma; 31.4% in the assay on SK-MEL-2 melanoma; 48.2% in the assay on EKVX NSCLC. For the same compound, the growth with SN12C renal was 33.2%; with UO-31 renal, 23.2%; in the assay on TK-10 renal, 38.6%; in the assay on ACHN renal, 33.2%; with CAKI-1 renal, 8.22% (active); with CCRF-CEM leukemia, 28.5%. For the same compound, the growth in the assay with MOLT-4 leukemia was 36.1%.
With `O=C(Nc1cccc(C2=NCCN2)c1)c1ccc(OCCCOc2ccc(C(=O)Nc3cccc(C4=NCCN4)c3)cc2)cc1`, the growth with HCT-15 colon was 90.7%; with HT29 colon it was 12.9%; with SNB-75 CNS, -1.39% (active); with SNB-19 CNS it was 14.9%; in the assay with U251 CNS, 24.8%; in the assay on PC-3 prostate, 29.8%. In addition, the growth with SK-MEL-5 melanoma is 2.98% (active); in the assay with UACC-62 melanoma it was -10.5% (active); with LOX IMVI melanoma, -33.4% (active); with SK-MEL-28 melanoma it was -67.4% (active); in the assay with SK-MEL-2 melanoma, -47.3% (active); in the assay with EKVX NSCLC, 69.4%. The growth was 23.6% in the assay on SN12C renal; 85.7% in the assay with UO-31 renal; 81.5% with TK-10 renal; 75.3% with ACHN renal; 65.1% in the assay with CAKI-1 renal; 33.5% with CCRF-CEM leukemia. Further, in the assay with MOLT-4 leukemia, the growth is 25.4%.
`O=C(Nc1nc2ccc(S(=O)(=O)Nc3ccc(C4(C(F)(F)F)CC4)cc3)cc2[nH]1)c1cnccn1`: the growth in the assay with HCT-15 colon was 29.5%; with HT29 colon it was 15.6%; with SNB-75 CNS it was -27.1% (active); in the assay with SNB-19 CNS, 40.3%; in the assay with U251 CNS, 38%; with PC-3 prostate it was 27.7%. For the same compound, the growth in the assay with SK-MEL-5 melanoma was 26.1%; in the assay with UACC-62 melanoma, 40%; in the assay with LOX IMVI melanoma, 38.3%; with SK-MEL-28 melanoma it was 57.2%; in the assay with SK-MEL-2 melanoma it was 56.3%; in the assay with EKVX NSCLC it was 65.3%. In addition, the growth with SN12C renal is 44.9%; in the assay on UO-31 renal, 40.3%; in the assay on TK-10 renal it was 65.9%; in the assay on ACHN renal it was 43.5%; in the assay on CAKI-1 renal, 28.6%; in the assay on CCRF-CEM leukemia it was 19.9%. Further, in the assay on MOLT-4 leukemia, the growth is 38.7%.
In the case of `Nc1nnc(C(=O)c2cnc3n(c2=O)CCCCC3)s1`, the growth is 102% with HCT-15 colon; 115% in the assay with HT29 colon; 85.7% with SNB-75 CNS; 102% in the assay on SNB-19 CNS; 101% in the assay on U251 CNS; 101% with PC-3 prostate. Also, the growth is 98.5% in the assay on SK-MEL-5 melanoma; 93.3% in the assay with UACC-62 melanoma; 89% in the assay on LOX IMVI melanoma; 106% in the assay on SK-MEL-28 melanoma; 112% in the assay on SK-MEL-2 melanoma; 98.8% in the assay with EKVX NSCLC. Besides, the growth in the assay with SN12C renal is 95.1%; in the assay with UO-31 renal it was 86.3%; with TK-10 renal, 102%; in the assay on ACHN renal, 101%; in the assay on CAKI-1 renal, 92.3%; in the assay on CCRF-CEM leukemia, 128%. For the same compound, in the assay on MOLT-4 leukemia, the growth was 97.1%.
For `CC(=O)O[C@]1(C(C)=O)CC[C@H]2[C@@H]3C=C(Cl)C4=CC(=O)CC[C@]4(C)[C@H]3CC[C@@]21C`, the growth in the assay with HCT-15 colon is 102%; in the assay with HT29 colon, 101%; with SNB-75 CNS it was 117%; with SNB-19 CNS, 98%; with U251 CNS, 106%; in the assay on PC-3 prostate, 96.1%. Moreover, the growth with SK-MEL-5 melanoma was 109%; in the assay with UACC-62 melanoma, 90.6%; in the assay with LOX IMVI melanoma it was 115%; in the assay on SK-MEL-28 melanoma it was 119%; in the assay with SK-MEL-2 melanoma, 98.6%; in the assay with EKVX NSCLC, 107%. The growth is 97.7% in the assay with SN12C renal; 93.8% in the assay on UO-31 renal; 113% with TK-10 renal; 108% in the assay with ACHN renal; 94.6% in the assay with CAKI-1 renal; 95.3% in the assay with CCRF-CEM leukemia. Also, the growth with MOLT-4 leukemia is 84.9%.
